According to the antibiotic and cytotoxicity screens of Wong et al. (2023):
Out of some 39,000 compounds screened, about 500 (1.3%) were called active. For the sample, actives were picked, then their nearest neighbours and some compounds at random.

test system: S. aureus RN4220; test: growth inhibition call (relative growth <= 0.2); conditions: 50 µM

SMILES | growth inhibition call
Cc1ccc(CN2CCN(CCO)CC2)o1 | inactive
CCCN(C)C[C@H]1OCCCC[C@@H](C)Oc2ccc(NS(=O)(=O)c3ccc(Cl)cc3)cc2C(=O)N([C@H](C)CO)C[C@@H]1C | inactive
C[C@@H]1CCCCO[C@@H](CN(C)Cc2ccc(Cl)c(Cl)c2)[C@H](C)CN([C@H](C)CO)C(=O)c2cc(NC(=O)C3CCCCC3)ccc2O1 | inactive
CC(=O)OC[C@H]1O[C@@](COC(C)=O)(O[C@H]2O[C@H](COC(C)=O)[C@@H](OC(C)=O)[C@H](OC(C)=O)[C@H]2OC(C)=O)[C@@H](OC(C)=O)[C@@H]1OC(C)=O | inactive
O=C(C[C@@H]1CC[C@@H]2[C@H](COC[C@@H](O)CN2C(=O)Nc2ccc(Cl)c(Cl)c2)O1)NCc1ccc(Cl)c(Cl)c1 | inactive
CC(C)NC(=O)Nc1ccc2c(c1)CC(=O)N([C@H](C)CO)C[C@@H](C)[C@@H](CN(C)C(=O)NC1CCCCC1)O2 | inactive
C[C@@H]1CCCCO[C@H](CN(C)C(=O)Cc2ccccc2)[C@@H](C)CN([C@@H](C)CO)C(=O)c2cc(NC(=O)C3CCCCC3)ccc2O1 | inactive
CN1CC2(CCN(C(=O)[C@H]3CCC(=O)N3)CC2)COc2ccccc2S1(=O)=O | inactive
CN(C)c1ccc(O)c2c1C[C@@H]1C[C@@H]3[C@@H](N(C)C)C(=O)C(C(N)=O)=C(O)[C@]3(O)C(=O)[C@H]1C2=O | inactive
CC(NCCCc1cccc(C(F)(F)F)c1)c1cccc2ccccc12.Cl (configuration not stated) | active
C[C@@H]1CN([C@@H](C)CO)C(=O)c2cc(NS(=O)(=O)c3ccc(Cl)cc3)ccc2O[C@@H]1CN(C)Cc1ccc(C(=O)Nc2ccccc2N)cc1 | inactive
O=C(O)P(=O)(O)O | active
COc1ccc(S(=O)(=O)N(C)C[C@@H]2OCCCC[C@@H](C)Oc3ccc(NC(=O)Nc4c(C)noc4C)cc3C(=O)N([C@H](C)CO)C[C@H]2C)cc1 | inactive
Cc1onc(-c2ccccc2Cl)c1C(=O)NC1C(=O)N2C1SC(C)(C)C2C(=O)[O-].[Na+] (configuration not stated) | active
Nc1nc(/C(=N/O)C(=O)N[C@@H]2C(=O)N3C(C(=O)O)=C(/C=C4\CCN([C@@H]5CCNC5)C4=O)CS[C@H]23)ns1 | inactive
OCCOCc1nnn2c1CN(c1ncccn1)CCC2 | inactive
CS(=O)(=O)N1C[C@@H](O)COC[C@H]2O[C@H](CC(=O)NCc3ccccc3)CC[C@@H]21 | inactive
Cc1noc(C)c1NC(=O)Nc1ccc2c(c1)C(=O)N([C@H](C)CO)C[C@H](C)[C@@H](CN(C)C(=O)C1CCCCC1)OCCCC[C@@H](C)O2 | inactive
COCC#Cc1cnc2c(c1)C(=O)N([C@H](C)CO)C[C@@H](C)[C@H](CN(C)C(=O)Nc1ccc(OC)cc1)O2 | inactive
CCCN(C)C[C@@H]1OCCCC[C@H](C)Oc2ccc(NC(=O)Nc3ccc(C(F)(F)F)cc3)cc2C(=O)N([C@H](C)CO)C[C@@H]1C | inactive
Cc1noc(C)c1NC(=O)Nc1ccc2c(c1)C(=O)N([C@@H](C)CO)C[C@@H](C)[C@@H](CN(C)Cc1ccc(C(=O)O)cc1)OCCCC[C@H](C)O2 | inactive

SMILES | growth inhibition call
CCCN(C)C[C@@H]1OCCCC[C@@H](C)Oc2ccc(NS(=O)(=O)c3cn(C)cn3)cc2C(=O)N([C@@H](C)CO)C[C@@H]1C | inactive
C[C@@H]1CN([C@@H](C)CO)C(=O)CCCn2nncc2CO[C@H]1CN(C)C(=O)Nc1ccc(C(F)(F)F)cc1 | inactive
CCNC(=O)C[C@@H]1CC[C@H]2[C@@H](COC[C@H](O)CN2C(=O)Nc2c(C)noc2C)O1 | inactive
C[C@@H]1CN([C@@H](C)CO)C(=O)c2cc(NC(=O)c3ccncc3)ccc2O[C@@H](C)CCCCO[C@@H]1CN(C)S(=O)(=O)c1cn(C)cn1 | inactive
CCOC(=O)CCC(=O)O[C@H]1[C@H](O[C@@H]2[C@@H](C)[C@H](O[C@H]3C[C@@](C)(OC)[C@@H](O)[C@H](C)O3)[C@@H](C)C(=O)O[C@H](CC)[C@@](C)(O)[C@H](O)[C@@H](C)C(=O)[C@H](C)C[C@@]2(C)O)O[C@H](C)C[C@@H]1N(C)C | active
Cc1noc(C)c1CO | inactive
[N-]=[N+]=NCCOCCNC(=O)CCCOc1ccc(CS(=O)c2nnc(-c3ccc(F)cc3)o2)nc1 (configuration not stated) | active
C[C@@H](O)[C@@H](O)[C@@H](O)C/C=N/NC(=O)CCCCCCC(=O)NO | inactive
CC[C@@H]1OC(=O)[C@@H](C)[C@H](O[C@H]2C[C@@](C)(OC)[C@@H](O)[C@H](C)O2)[C@@H](C)[C@H](O)[C@@](C)(O[C@@H]2O[C@H](C)C[C@H](N(C)C)[C@H]2O)C[C@H](C)C(=O)[C@@H](C)[C@H](O)[C@@]1(C)O | active
CN(CCCCCCCCCCN(C)C(=O)Oc1cccc([N+](C)(C)C)c1)C(=O)Oc1cccc([N+](C)(C)C)c1 | active
CN(C)C1C(O)=C(C(N)=O)C(=O)C2(O)C(O)=C3C(=O)c4c(O)cccc4C(C)(O)C3CC12.Cl (configuration not stated) | inactive
C[C@@H]1CCCCO[C@H](CN(C)S(=O)(=O)c2ccccc2)[C@@H](C)CN([C@H](C)CO)C(=O)c2cc(NC(=O)Nc3ccc(F)cc3)ccc2O1 | inactive
C=CC[C@@H](CC(=O)NCCO)C(=O)NC[C@H](OC(=O)[C@@H](CC=C)CC(=O)OC(C)(C)C)c1ccccc1 | inactive
CCC(C)CCCCC(=O)NC(CCN)C(=O)NC(C(=O)NC(CCN)C(=O)NC1CCNC(=O)C(C(C)O)NC(=O)C(CCN)NC(=O)C(CCN)NC(=O)C(CC(C)C)NC(=O)C(Cc2ccccc2)NC(=O)C(CCN)NC1=O)C(C)O.O=S(=O)(O)O (configuration not stated) | active
C[C@@H]1CN([C@@H](C)CO)C(=O)c2cc(NS(=O)(=O)c3ccccc3)ccc2O[C@H]1CN(C)S(=O)(=O)c1cccs1 | inactive
NNCCc1ccccc1.O=S(=O)(O)O | inactive
Cc1noc(C)c1NC(=O)N(C)C[C@H]1Oc2ccc(NC(=O)NC(C)C)cc2CC(=O)N([C@H](C)CO)C[C@@H]1C | inactive
C[C@H]1CN([C@@H](C)CO)C(=O)c2cccc(NC(=O)CCCCCC(=O)Nc3ccccc3N)c2O[C@H]1CN(C)C(=O)Nc1cccc2ccccc12 | inactive
O=C(C[C@@H]1CC[C@H]2[C@@H](COC[C@H](O)CN2Cc2cc(F)ccc2F)O1)N[C@@H]1CCN(Cc2ccccc2)C1 | inactive
CCCNC(=O)N1C[C@H](O)COC[C@@H]2O[C@H](CC(=O)N3CCN(C)CC3)CC[C@H]21 | inactive
Cc1ccnc(NC(=O)Cn2cnc3c2c(=O)n(C)c(=O)n3C)c1 | inactive

SMILES | growth inhibition call
CC(C)NC(=O)N(C)C[C@H]1Oc2ccc(NC(=O)NC3CCCCC3)cc2C(=O)N([C@H](C)CO)C[C@@H]1C | inactive
C[C@H](CO)N1C[C@H](C)[C@@H](CN(C)C(=O)C2CCCCC2)OCCCC[C@H](C)Oc2ccc(NC(=O)Nc3ccc(C(F)(F)F)cc3)cc2C1=O | inactive
CC(=O)C1CCC2C3CC=C4CC(OC(=O)CCC(=O)O)CCC4(C)C3CCC12C (configuration not stated) | inactive
O=P(O)(O)C(Sc1ccc(Cl)cc1)P(=O)(O)O | inactive
Cc1noc(C)c1NC(=O)N(C)C[C@H]1OCCCC[C@@H](C)Oc2ccc(NC(=O)NC3CCCCC3)cc2C(=O)N([C@H](C)CO)C[C@@H]1C | inactive
C[C@H](CO)N1C[C@H](C)[C@@H](CN(C)Cc2ccc(C(=O)O)cc2)Oc2ccc(NC(=O)Cn3cnnn3)cc2C1=O | inactive
C[C@@H]1CCCCO[C@@H](CN(C)C(=O)Nc2ccc(C(F)(F)F)cc2)[C@H](C)CN([C@H](C)CO)C(=O)c2cc(NS(=O)(=O)c3cn(C)cn3)ccc2O1 | inactive
NCC[S@@](=O)c1c(-c2ccc(F)cc2)[nH]c2ccccc12 | inactive
NC[C@H]1O[C@H](O[C@@H]2[C@H](O)[C@@H](O[C@H]3O[C@H](CO)[C@@H](O)[C@H](N)[C@H]3O)[C@H](N)C[C@@H]2N)[C@H](O)[C@@H](O)[C@@H]1O | inactive
O=c1cc(-c2ccccc2)oc2cc(O)ccc12 | inactive
CCCCC[C@@H](O)C[C@@H](O)CC(=O)O[C@@H](CCCCC)C[C@@H](O)CC(=O)OC[C@@H](O)[C@@H](O)[C@@H](O)[C@@H](O)CO | inactive
CN1C(=O)c2cc(NC(=O)C3CCOCC3)ccc2OC[C@H]2O[C@@H](CC(=O)NCc3ccccc3F)CC[C@H]21 | inactive
O=C1CCNc2cc3ccccc3cc21 | active
Nc1ccn([C@@H]2O[C@H](CO)[C@@H](O)C2(F)F)c(=O)n1 | inactive
O=C(C[C@H]1CC[C@H]2[C@@H](COC[C@@H](O)CN2C(=O)Nc2cc(Cl)cc(Cl)c2)O1)N1CCOCC1 | inactive
CS(=O)(=O)O.CSc1ccc2c(c1)C(N1CCN(C)CC1)Cc1ccccc1S2 (configuration not stated) | active
C[C@@H]1CN([C@H](C)CO)C(=O)c2cc(NS(=O)(=O)c3cn(C)cn3)ccc2O[C@@H](C)CCCCO[C@@H]1CN(C)CC1CC1 | inactive
O=C(N[C@H](c1ccc(Cl)cc1)c1cnccn1)C1CCN(Cc2ccc(Oc3ccccc3)cc2)CC1 | active
COC1(NC(=O)CSCC#N)C(=O)N2C(C(=O)[O-])=C(CSc3nnnn3C)CSC21.[Na+] (configuration not stated) | active
C[C@@H]1CN([C@H](C)CO)C(=O)c2cc(NC(=O)CCCN(C)C)ccc2O[C@H]1CN(C)S(=O)(=O)c1cccs1 | inactive
COc1cccc2c1C(=O)c1c(O)c3c(c(O)c1C2=O)CC(O)(C(C)=O)CC3OC1CC(N)C(O)C(C)O1.Cl (configuration not stated) | inactive

SMILES | growth inhibition call
Cc1ccc(OC(=O)N(C)C[C@H]2OCc3ccccc3-c3ccccc3C(=O)N([C@@H](C)CO)C[C@@H]2C)cc1 | inactive
COC(=O)[C@@H]1N2C(=O)[C@@H](N3CC4=C[C@@H](C5CC5)n5c(=O)n(C)c(=O)n5[C@@H]4[C@@H]3[C@@H](O)Cc3ccccc3)[C@H]2SC1(C)C | inactive
CC1(C)[C@H](C(=O)O)N2C(=O)C[C@H]2S1(=O)=O | inactive
Cc1cc(OC(=O)c2c(C)cc(O)cc2O)cc(O)c1C(=O)O | inactive
C[C@H](CO)N1C[C@H](C)[C@H](CN(C)S(=O)(=O)c2cn(C)cn2)Oc2ncc(-c3cc4ccccc4o3)cc2C1=O | inactive
C[C@@H]1CN([C@H](C)CO)S(=O)(=O)c2ccc(C#Cc3ccc(F)cc3)cc2O[C@H]1CN(C)C(=O)CN(C)C | inactive
CO[C@@]1(NC(=O)CSC[C@@H](N)C(=O)O)C(=O)N2C(C(=O)O)=C(CSc3nnnn3C)CS[C@@H]21 | inactive
C[C@@]12CCC[C@](C)(C(=O)O[C@@H]3O[C@H](CO)[C@@H](O)[C@H](O)[C@H]3O)[C@@H]1CC[C@]13C[C@H](CC[C@@H]12)[C@](O)(CO)C3 | inactive
CC(O)C1C(=O)N2C(C(=O)O)=C(SC3CNC(C(=O)N(C)C)C3)C(C)C12 (configuration not stated) | active
C[N+](C)(C)CCCCCCNC(=O)[C@@H]1C[C@@H]2C(=O)N[C@@H](CCCC[N+](C)(C)C)C(=O)N2[C@@H]1c1ccc(O)cc1 | active
NCC1OC(OC2C(N)CC(N)C(OC3OC(CO)C(O)C(N)C3O)C2O)C(N)C(O)C1O.O=S(=O)(O)O (configuration not stated) | active
C[C@@H]1CCCCO[C@@H](CN(C)C(=O)c2ccccc2)[C@H](C)CN([C@@H](C)CO)C(=O)c2cc(NC(=O)Nc3cccc4ccccc34)ccc2O1 | inactive
C[C@H]1CN([C@@H](C)CO)C(=O)c2cccc(NC(=O)Nc3ccc4c(c3)OCO4)c2O[C@@H]1CN(C)C(=O)Nc1ccc(C(F)(F)F)cc1 | inactive
CC1(C)SC2C(N3C(=O)C(c4ccccc4)NC3(C)C)C(=O)N2C1C(=O)[O-].[K+] (configuration not stated) | active
O=C(C[C@H]1CC[C@@H](NC(=O)CN2CCOCC2)[C@H](CO)O1)NCCc1ccccc1 | inactive
COC(=O)c1nc[nH]c1C(=O)OC | inactive
CNc1ncnc2c1ncn2[C@@H]1O[C@H](CO)[C@@H](O)[C@H]1O | inactive
C[C@@H]1CN([C@H](C)CO)C(=O)c2cc(NC(=O)Nc3cccc4ccccc34)ccc2O[C@@H]1CN(C)C(=O)NC1CCCCC1 | inactive
C[C@H]1CN([C@@H](C)CO)S(=O)(=O)c2ccc(C#Cc3ccc(F)cc3)cc2O[C@H]1CN(C)C(=O)CN(C)C | active
